# Measured values as given in PMC7862700, “An all-to-all approach to the identification of sequence-specific readers for epigenetic DNA modifications on cytosine”.
# Legend:
# Test in all cases: DAPPL (digital affinity profiling via proximity ligation, sequencing); 10 mM Tris-HCl pH 7.5, 50 mM NaCl, 1 mM DTT, 4% glycerol, room temperature, 30 min; GST-TFs on glutathione beads, 16-mer random dsDNA library, 0.1% formaldehyde crosslink after washing; high values mean tight binding
# FLI1 = biological target: T1, FLI1 (Homo sapiens, UniProt Q01543 1-452); settings: protein: recombinant; tags: N-terminal GST; dsDNA, one strand shown
# T1 sequence: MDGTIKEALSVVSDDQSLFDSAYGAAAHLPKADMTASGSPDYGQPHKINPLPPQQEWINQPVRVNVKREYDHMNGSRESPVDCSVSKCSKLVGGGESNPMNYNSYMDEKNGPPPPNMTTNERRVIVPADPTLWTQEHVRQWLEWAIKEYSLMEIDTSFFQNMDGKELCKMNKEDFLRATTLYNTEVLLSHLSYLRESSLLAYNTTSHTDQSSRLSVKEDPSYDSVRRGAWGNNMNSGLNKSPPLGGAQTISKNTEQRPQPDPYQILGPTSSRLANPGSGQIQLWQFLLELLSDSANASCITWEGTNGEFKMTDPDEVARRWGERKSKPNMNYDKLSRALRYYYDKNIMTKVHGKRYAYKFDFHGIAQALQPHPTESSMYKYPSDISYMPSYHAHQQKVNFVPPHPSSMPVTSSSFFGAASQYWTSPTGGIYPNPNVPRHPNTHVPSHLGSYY
# Procedure, shortened: (§1)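 Human transcription factors fused to GST were expressed in yeast, captured on glutathione beads, given DNA barcodes and pooled with a GST-only negative control. Pools were incubated with 200 nmole of a 16-mer random double-stranded DNA library in Tris/NaCl/DTT/glycerol buffer at room temperature for 30 min. They were then washed, crosslinked with 0.1% formaldehyde, proximity-ligated (BsaI/T4 ligase, 1 h, 37 °C), PCR-amplified and sequenced on an Illumina NextSeq500. Binding signal is each 6-mer's read frequency for a factor divided by its frequency for the GST control.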
# ELK1 = biological target: T2, ELK1 (Homo sapiens, UniProt P19419 1-428); settings: protein: recombinant; tags: N-terminal GST; dsDNA, one strand shown
# T2 sequence: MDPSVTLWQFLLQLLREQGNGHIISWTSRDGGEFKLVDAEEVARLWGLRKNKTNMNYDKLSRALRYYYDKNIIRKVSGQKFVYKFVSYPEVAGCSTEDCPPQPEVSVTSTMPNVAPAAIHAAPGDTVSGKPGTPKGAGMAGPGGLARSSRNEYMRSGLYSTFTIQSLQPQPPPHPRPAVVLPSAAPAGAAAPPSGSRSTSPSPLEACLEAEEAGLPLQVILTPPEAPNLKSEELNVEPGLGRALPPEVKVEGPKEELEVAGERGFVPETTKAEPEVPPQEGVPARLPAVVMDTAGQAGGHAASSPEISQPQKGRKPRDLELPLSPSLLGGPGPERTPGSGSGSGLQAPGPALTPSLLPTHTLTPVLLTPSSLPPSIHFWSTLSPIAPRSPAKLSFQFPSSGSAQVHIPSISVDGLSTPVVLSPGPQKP
# Procedure, shortened: as §1
# GABPA = biological target: T3, GABPA (Homo sapiens, UniProt Q06546 1-454); settings: protein: recombinant; tags: N-terminal GST; dsDNA, one strand shown
# T3 sequence: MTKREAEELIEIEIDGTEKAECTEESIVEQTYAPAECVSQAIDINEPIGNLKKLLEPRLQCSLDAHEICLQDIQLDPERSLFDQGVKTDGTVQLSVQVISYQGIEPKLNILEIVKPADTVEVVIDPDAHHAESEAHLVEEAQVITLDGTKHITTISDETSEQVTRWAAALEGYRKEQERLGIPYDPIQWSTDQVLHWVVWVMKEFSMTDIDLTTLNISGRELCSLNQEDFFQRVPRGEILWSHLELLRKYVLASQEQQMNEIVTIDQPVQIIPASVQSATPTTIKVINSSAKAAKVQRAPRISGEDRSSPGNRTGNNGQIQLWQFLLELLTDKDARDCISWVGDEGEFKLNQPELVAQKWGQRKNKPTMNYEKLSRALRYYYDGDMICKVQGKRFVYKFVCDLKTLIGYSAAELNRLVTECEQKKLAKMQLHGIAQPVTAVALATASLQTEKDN
# Procedure, shortened: as §1
# ERG = biological target: T4, ERG (Homo sapiens, UniProt P11308 1-479); settings: protein: recombinant; tags: N-terminal GST; dsDNA, one strand shown
# T4 sequence: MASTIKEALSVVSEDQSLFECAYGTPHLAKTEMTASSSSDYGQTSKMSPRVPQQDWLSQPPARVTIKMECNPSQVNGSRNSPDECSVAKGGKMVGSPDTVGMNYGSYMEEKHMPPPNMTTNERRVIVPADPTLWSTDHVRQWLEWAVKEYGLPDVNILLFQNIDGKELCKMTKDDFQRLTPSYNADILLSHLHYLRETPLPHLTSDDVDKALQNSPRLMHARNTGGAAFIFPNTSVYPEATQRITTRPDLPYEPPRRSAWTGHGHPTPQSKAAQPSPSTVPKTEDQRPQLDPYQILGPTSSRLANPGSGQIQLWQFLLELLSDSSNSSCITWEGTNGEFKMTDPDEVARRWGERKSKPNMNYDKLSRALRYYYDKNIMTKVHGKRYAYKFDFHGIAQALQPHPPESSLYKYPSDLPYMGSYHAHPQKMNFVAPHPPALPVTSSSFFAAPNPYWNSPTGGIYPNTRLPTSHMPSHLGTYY
# Procedure, shortened: as §1
# ELF1 = ELF1 (Homo sapiens, UniProt P32519 1-619); settings: protein: recombinant; tags: N-terminal GST; dsDNA, one strand shown
# Sequence of ELF1 (P32519 whole entry): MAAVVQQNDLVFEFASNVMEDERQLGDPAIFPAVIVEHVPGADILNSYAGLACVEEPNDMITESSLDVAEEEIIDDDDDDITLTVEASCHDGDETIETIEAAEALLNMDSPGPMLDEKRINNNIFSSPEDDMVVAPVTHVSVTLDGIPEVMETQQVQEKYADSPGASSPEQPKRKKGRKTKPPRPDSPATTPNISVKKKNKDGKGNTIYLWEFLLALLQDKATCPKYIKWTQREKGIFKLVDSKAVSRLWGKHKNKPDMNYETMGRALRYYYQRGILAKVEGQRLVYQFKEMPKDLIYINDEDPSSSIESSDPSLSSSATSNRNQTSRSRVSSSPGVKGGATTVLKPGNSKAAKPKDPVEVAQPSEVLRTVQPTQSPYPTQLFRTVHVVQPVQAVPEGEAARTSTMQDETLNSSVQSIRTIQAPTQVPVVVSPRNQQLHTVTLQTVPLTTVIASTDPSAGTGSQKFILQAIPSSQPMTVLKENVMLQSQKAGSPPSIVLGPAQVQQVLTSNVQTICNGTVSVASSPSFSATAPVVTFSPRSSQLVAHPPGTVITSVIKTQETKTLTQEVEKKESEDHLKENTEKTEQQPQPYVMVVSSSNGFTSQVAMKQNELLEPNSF
# Procedure, shortened: as §1
# EHF = biological target: T5, EHF (Homo sapiens, UniProt Q9NZC4 1-300); settings: protein: recombinant; tags: N-terminal GST; dsDNA, one strand shown
# T5 sequence: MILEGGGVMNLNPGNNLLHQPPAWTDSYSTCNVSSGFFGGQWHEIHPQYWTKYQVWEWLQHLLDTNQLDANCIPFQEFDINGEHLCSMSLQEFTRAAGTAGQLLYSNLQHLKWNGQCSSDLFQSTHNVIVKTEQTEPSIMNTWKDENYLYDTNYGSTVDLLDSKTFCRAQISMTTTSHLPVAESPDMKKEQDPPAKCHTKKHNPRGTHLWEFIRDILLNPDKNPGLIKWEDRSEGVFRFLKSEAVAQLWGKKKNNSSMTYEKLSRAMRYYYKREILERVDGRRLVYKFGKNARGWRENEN
# Procedure, shortened: as §1
# SPI1 = SPI1 (Homo sapiens, UniProt P17947 1-270); settings: protein: recombinant; tags: N-terminal GST; dsDNA, one strand shown
# Procedure, shortened: as §1
# SPIB = SPIB (Homo sapiens, UniProt Q01892 1-262); settings: protein: recombinant; tags: N-terminal GST; dsDNA, one strand shown
# Sequence of SPIB (Q01892 whole entry): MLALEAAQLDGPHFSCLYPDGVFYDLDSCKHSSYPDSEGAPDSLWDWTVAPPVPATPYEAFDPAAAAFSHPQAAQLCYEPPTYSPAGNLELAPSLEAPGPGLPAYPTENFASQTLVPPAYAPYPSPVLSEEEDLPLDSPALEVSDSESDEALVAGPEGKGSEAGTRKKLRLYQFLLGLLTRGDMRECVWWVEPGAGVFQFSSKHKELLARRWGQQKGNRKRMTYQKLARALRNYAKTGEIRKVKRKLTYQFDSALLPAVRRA
# Procedure, shortened: as §1
# ELK3 = biological target: T6, ELK3 (Homo sapiens, UniProt P41970 1-407); settings: protein: recombinant; tags: N-terminal GST; dsDNA, one strand shown
# T6 sequence: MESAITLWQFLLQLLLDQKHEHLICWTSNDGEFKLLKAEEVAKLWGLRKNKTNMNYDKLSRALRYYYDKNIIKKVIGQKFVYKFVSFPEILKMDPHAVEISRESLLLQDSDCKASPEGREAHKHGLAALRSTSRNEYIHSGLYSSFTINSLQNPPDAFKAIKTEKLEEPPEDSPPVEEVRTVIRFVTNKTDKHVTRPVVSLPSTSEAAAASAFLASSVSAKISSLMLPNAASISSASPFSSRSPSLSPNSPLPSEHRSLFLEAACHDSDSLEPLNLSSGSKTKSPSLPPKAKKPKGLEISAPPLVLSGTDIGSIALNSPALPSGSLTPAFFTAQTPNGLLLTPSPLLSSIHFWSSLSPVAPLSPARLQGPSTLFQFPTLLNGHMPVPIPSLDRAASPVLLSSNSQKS
# Procedure, shortened: as §1
# FEV = biological target: T7, FEV (Homo sapiens, UniProt Q99581 1-238); settings: protein: recombinant; tags: N-terminal GST; dsDNA, one strand shown
# T7 sequence: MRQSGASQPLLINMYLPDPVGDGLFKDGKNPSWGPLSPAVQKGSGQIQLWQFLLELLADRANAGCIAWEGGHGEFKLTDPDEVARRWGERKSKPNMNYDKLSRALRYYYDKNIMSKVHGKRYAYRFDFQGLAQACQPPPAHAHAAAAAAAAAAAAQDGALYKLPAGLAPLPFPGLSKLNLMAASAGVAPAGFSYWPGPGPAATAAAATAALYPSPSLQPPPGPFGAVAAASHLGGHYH
# Procedure, shortened: as §1
# ETV5 = ETV5 (Homo sapiens, UniProt P41161 1-510); settings: protein: recombinant; tags: N-terminal GST; dsDNA, one strand shown
# Sequence of ETV5 (P41161 whole entry): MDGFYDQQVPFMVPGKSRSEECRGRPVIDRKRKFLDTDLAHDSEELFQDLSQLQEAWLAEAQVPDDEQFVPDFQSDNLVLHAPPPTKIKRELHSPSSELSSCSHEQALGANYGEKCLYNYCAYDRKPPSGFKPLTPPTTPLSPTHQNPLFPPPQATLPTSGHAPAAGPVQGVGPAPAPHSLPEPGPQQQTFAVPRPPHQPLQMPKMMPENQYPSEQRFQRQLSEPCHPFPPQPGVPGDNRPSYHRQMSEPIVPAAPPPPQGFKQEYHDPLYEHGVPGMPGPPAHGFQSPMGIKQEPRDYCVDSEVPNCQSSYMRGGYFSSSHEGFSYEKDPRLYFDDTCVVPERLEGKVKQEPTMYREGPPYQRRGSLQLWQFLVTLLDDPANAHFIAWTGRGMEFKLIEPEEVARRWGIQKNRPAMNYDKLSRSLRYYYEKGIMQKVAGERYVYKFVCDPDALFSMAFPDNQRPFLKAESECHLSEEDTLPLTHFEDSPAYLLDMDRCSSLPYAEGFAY
# Procedure, shortened: as §1
# HSF1 = HSF1 (Homo sapiens, UniProt Q00613 1-529); settings: protein: recombinant; tags: N-terminal GST; chain copies: 3; dsDNA, one strand shown
# Sequence of HSF1 (Q00613 whole entry): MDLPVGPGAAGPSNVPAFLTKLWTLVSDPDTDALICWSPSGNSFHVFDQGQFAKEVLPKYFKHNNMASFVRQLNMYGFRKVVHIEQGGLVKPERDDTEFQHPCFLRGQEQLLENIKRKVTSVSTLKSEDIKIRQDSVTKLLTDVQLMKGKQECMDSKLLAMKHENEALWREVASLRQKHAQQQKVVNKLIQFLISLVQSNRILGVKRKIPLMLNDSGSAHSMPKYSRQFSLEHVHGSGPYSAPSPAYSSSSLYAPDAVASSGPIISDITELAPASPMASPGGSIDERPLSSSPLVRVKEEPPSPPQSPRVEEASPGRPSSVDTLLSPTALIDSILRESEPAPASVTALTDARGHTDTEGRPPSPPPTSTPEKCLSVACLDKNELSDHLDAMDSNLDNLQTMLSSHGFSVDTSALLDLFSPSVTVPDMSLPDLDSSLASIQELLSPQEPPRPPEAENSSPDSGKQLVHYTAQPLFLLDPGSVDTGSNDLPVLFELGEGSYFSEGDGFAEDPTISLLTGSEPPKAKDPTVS
# Procedure, shortened: as §1
# SPIC = biological target: T8, SPIC (Homo sapiens, UniProt Q8N5J4 1-248); settings: protein: recombinant; tags: N-terminal GST; dsDNA, one strand shown
# T8 sequence: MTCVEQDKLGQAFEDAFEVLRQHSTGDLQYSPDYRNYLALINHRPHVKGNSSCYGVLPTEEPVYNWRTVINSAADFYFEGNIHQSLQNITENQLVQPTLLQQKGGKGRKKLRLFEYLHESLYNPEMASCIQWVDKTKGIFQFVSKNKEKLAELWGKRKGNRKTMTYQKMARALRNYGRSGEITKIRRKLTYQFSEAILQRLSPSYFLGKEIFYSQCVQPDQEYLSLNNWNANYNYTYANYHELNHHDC
# Procedure, shortened: as §1
# ELF4 = ELF4 (Homo sapiens, UniProt Q99607 1-663); settings: protein: recombinant; tags: N-terminal GST; dsDNA, one strand shown
# Sequence of ELF4 (Q99607 whole entry): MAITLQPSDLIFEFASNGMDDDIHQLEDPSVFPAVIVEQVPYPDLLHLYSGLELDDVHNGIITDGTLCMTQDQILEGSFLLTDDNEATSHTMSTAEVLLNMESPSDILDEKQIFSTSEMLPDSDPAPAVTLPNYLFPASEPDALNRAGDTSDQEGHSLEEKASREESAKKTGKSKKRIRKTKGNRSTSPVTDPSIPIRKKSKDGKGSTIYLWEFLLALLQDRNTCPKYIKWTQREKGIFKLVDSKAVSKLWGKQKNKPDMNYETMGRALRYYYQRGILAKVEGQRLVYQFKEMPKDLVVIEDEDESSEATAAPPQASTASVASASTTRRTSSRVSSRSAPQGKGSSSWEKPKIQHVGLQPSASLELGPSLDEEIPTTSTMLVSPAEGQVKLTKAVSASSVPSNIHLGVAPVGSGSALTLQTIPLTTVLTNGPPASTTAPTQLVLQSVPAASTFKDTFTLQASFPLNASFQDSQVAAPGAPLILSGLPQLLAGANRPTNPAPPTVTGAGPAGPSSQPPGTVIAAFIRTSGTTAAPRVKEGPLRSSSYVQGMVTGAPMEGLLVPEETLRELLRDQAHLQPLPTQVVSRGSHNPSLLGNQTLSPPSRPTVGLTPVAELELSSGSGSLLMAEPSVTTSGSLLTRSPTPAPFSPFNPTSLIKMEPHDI
# Procedure, shortened: as §1
# ELK4 = biological target: T9, ELK4 (Homo sapiens, UniProt P28324-2 1-405); settings: protein: recombinant; tags: N-terminal GST; dsDNA, one strand shown
# T9 sequence: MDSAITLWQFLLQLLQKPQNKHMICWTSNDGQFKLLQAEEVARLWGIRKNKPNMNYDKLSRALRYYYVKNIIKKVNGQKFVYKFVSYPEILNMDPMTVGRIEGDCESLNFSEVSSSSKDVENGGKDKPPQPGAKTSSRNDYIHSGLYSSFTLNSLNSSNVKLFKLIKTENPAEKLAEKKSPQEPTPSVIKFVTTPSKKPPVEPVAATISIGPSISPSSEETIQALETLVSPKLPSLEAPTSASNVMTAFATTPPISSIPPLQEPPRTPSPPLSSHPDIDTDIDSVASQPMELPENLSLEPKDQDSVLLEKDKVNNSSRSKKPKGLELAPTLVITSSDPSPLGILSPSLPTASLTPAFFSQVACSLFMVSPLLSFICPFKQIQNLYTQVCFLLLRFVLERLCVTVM
# Procedure, shortened: as §1
# ETV2 = biological target: T10, ETV2 (Homo sapiens, UniProt O00321 1-342); settings: protein: recombinant; tags: N-terminal GST; dsDNA, one strand shown
# T10 sequence: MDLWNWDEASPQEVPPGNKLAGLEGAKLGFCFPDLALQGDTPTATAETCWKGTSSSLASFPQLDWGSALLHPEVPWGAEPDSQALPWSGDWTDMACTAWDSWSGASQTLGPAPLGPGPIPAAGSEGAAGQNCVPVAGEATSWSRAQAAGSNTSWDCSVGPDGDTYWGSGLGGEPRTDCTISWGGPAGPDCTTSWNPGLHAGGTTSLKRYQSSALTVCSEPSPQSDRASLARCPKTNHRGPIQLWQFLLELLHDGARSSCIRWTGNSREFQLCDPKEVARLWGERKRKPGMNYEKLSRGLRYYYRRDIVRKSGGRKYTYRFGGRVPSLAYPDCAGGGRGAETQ
# Procedure, shortened: as §1
# ELF3 = biological target: T11, ELF3 (Homo sapiens, UniProt P78545 1-371); settings: protein: recombinant; tags: N-terminal GST; dsDNA, one strand shown
# T11 sequence: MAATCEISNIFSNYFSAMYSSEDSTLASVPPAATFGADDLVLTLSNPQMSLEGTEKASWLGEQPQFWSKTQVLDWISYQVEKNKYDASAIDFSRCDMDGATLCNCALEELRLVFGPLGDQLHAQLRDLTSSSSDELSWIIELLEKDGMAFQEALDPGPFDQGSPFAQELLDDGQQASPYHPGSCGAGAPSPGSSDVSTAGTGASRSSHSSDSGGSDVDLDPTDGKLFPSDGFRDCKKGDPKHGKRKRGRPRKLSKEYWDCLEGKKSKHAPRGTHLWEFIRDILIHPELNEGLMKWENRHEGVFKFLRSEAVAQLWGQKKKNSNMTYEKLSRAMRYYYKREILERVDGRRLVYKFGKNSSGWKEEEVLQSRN
# Procedure, shortened: as §1
# CRX = CRX (Homo sapiens, UniProt O43186 1-299); settings: protein: recombinant; tags: N-terminal GST; dsDNA, one strand shown
# Sequence of CRX (O43186 whole entry): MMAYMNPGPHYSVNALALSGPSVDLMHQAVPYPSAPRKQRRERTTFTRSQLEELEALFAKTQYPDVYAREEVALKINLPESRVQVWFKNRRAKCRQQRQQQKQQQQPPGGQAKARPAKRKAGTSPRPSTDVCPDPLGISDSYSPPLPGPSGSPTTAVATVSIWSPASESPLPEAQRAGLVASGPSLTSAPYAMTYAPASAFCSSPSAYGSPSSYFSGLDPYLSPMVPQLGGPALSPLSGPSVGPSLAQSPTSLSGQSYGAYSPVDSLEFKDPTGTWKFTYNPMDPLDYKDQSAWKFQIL
# Procedure, shortened: as §1
# ETV1 = ETV1 (Homo sapiens, UniProt P50549 1-477); settings: protein: recombinant; tags: N-terminal GST; dsDNA, one strand shown
# Sequence of ETV1 (P50549 whole entry): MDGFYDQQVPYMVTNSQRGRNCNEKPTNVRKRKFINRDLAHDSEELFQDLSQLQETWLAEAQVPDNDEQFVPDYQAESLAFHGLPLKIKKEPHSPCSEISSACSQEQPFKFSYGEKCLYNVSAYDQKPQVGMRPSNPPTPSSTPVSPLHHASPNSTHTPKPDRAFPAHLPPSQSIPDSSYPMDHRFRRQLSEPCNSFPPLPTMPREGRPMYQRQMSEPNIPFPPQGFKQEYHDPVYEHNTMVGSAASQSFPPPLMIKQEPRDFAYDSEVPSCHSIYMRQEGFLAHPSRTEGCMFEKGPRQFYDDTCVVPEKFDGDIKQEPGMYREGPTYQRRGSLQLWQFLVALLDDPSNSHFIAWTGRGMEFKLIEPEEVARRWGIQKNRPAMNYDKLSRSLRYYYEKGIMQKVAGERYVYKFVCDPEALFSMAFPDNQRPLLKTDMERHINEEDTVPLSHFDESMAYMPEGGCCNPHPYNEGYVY
# Procedure, shortened: as §1
sequence,measurement,setting,value
TAACAT,binding signal,FLI1,"1.41 fold enrichment (6-mer frequency, TF over GST control)"
same,binding signal,ELK1,"1.26 fold enrichment (6-mer frequency, TF over GST control)"
same,binding signal,GABPA,"1.3 fold enrichment (6-mer frequency, TF over GST control)"
same,binding signal,ERG,"1.36 fold enrichment (6-mer frequency, TF over GST control)"
same,binding signal,ELF1,"1.35 fold enrichment (6-mer frequency, TF over GST control)"
same,binding signal,EHF,"1.28 fold enrichment (6-mer frequency, TF over GST control)"
same,binding signal,SPI1,"1.32 fold enrichment (6-mer frequency, TF over GST control)"
same,binding signal,SPIB,"1.27 fold enrichment (6-mer frequency, TF over GST control)"
same,binding signal,ELK3,"1.28 fold enrichment (6-mer frequency, TF over GST control)"
same,binding signal,FEV,"1.32 fold enrichment (6-mer frequency, TF over GST control)"
same,binding signal,ETV5,"1.36 fold enrichment (6-mer frequency, TF over GST control)"
same,binding signal,HSF1,"1.29 fold enrichment (6-mer frequency, TF over GST control)"
same,binding signal,SPIC,"1.46 fold enrichment (6-mer frequency, TF over GST control)"
same,binding signal,ELF4,"1.37 fold enrichment (6-mer frequency, TF over GST control)"
same,binding signal,ELK4,"1.29 fold enrichment (6-mer frequency, TF over GST control)"
same,binding signal,ETV2,"1.39 fold enrichment (6-mer frequency, TF over GST control)"
same,binding signal,ELF3,"1.5 fold enrichment (6-mer frequency, TF over GST control)"
same,binding signal,CRX,"1.57 fold enrichment (6-mer frequency, TF over GST control)"
same,binding signal,ETV1,"1.37 fold enrichment (6-mer frequency, TF over GST control)"
